Rows were chosen to be rich in hits. Some 7.5% of all compounds tested hit in one or more screens of this group.
Rab9 promoter act: qHTS Assay for Rab9 Promoter Activators | 320,000 compounds, 2.8% hits | Huh7 Rab9 promoter-luciferase reporter, luminescence, 24 h | Potency, µM (highest dose often 9.22 µM), for the others: at the top dose activation, negative = inhibition, hits mostly activators; further: % of control where 0% means no effect; nearly all actives have a fitted effect of over 60% in size
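Using Huh7 cells stably transfected with Rab9 promoter–luciferase, compounds were incubated 24 h at 37 °C, 5% CO2; luciferase luminescence was read 10 min after reagent addition.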
ELG1 genotoxic: qHTS screen for small molecules that induce genotoxicity in human embryonic kidney (HEK293T) cells expressing luciferase-tagged ELG1; HEK293T ELG1-luciferase reporter, luminescence, 16 h; Potency, µM (highest dose often 46 µM), for inactives: at the highest dose activity change, positive = activation, usual class: activators; 330,000 compounds, 1.3% hits; further: % of control where 0% means no effect; nearly all actives have a fitted effect of over 60% in size
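HEK293T cells expressing luciferase-tagged ELG1 were exposed to compound or DMSO vehicle for 16 hr at 37 °C and 5% CO2. Luciferase activity was then measured with ONE-Glo after 30 min at room temperature.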
FLuc modulator: qHTS profiling assay for firefly luciferase inhibitor/activator using purifed enzyme and Km concentrations of substrates (counterscreen for miR-21 project) | Potency, µM (top dose mostly 57.5 µM), for the others: at the top dose activity change, negative = inhibition, most hits filed as inhibitors | 360,000 compounds, 6.9% hits | Luciferin 4-monooxygenase (Photinus pyralis), P08659 | purified FLuc, Km substrates, luminescence inhibition;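 further: plate controls were vehicle for no effect and reference inhibitor for full effect; nearly all actives have a fitted effect of over 55% in size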
Target sequence (P08659 whole entry, looked up): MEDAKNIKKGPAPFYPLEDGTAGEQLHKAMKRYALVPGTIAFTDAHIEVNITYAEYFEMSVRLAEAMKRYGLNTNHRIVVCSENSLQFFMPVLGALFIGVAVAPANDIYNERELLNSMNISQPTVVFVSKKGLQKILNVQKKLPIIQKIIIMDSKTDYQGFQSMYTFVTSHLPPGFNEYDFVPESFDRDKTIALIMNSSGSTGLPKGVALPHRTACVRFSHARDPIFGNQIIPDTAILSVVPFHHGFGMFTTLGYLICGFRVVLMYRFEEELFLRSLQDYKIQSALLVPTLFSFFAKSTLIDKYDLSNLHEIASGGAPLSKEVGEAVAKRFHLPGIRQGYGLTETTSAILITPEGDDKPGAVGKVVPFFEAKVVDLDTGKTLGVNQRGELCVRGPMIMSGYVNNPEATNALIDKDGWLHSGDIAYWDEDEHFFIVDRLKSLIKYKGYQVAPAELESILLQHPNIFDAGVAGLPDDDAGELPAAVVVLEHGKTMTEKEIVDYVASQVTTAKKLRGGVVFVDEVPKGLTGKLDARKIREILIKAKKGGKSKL
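Purified P. pyralis luciferase, 10 nM final, with Km-level 10 uM D-luciferin and 10 uM ATP in 50 mM Tris acetate pH 7.5, 10 mM Mg acetate, 0.01% Tween-20, 0.05% BSA; 6-point qHTS titration about 60 µM downward; luminescence read.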
SMN2 splice enh: qHTS Assay for Enhancers of SMN2 Splice Variant Expression; 210,000 compounds, 2.8% hits; AID 1458, 2008; Potency, µM (series often up to 46.1 µM), for inactives: at the top dose activity change, positive = activation, usual class: activators; HEK293 SMN2-luciferase splicing reporter, luminescence, 30-36 h; further: % of control where 0% means no effect; nearly all actives have a fitted effect of over 55% in size
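HEK293 cells carry an SMN2 minigene-luciferase reporter in which exon 7 inclusion puts luciferase in frame. Cells were seeded at 2000 cells/well, attached for 10-12 hours, then exposed to compounds for 30-36 hours at 37C before ONE-Glo luminescence.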
NPC1 prom act: qHTS Assay for NPC1 Promoter Activators; AID 485313, 2010; Huh7 NPC1 promoter luciferase reporter, 24 h; Potency, µM (top dose mostly 9.22 µM), for inactives: top-dose activation, usual class: activators; 320,000 compounds, 2.4% hits; further: % of control where 0% means no effect; nearly all actives have a fitted effect of over 60% in size
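Stably transfected Huh7 (NPC1 promoter→luciferase), 1500 cells/well in Opti-MEM + 10% FBS, 2 h settle, then compound 24 h at 37 °C. Luminescence after 10 min with Amplite reagent.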
* = called active by the depositor; ? = inconclusive; / = no result given; [ ] = another dose, or the depositor's remark. The call rests on the fitted dose curve; in most records, active means well fitted curve in the direction sought with a large enough effect; inconclusive means small, poorly fitted or top-dose-only effect, or another doubt; inactive means no such curve, though single readings can be large; an effect the other way counts as inactive or inconclusive. Potency means the concentration at half of the fitted maximal effect.

SMILES | Rab9 promoter act | ELG1 genotoxic | FLuc modulator | SMN2 splice enh | NPC1 prom act
O=C1C2C3C=CC(CC3)C2C(=O)N1c1ccc2c(c1)OCO2 (configuration not stated) | 6% | 1% | 17µM* | -16% | 0%
S=C(NCCc1ccccc1)NN=C1CCCCCC1 | ? | ? | 17µM* | 13µM* | ?
Cc1ccc2c(Cl)c(C(=O)NCC3CCCO3)sc2c1 (configuration not stated) | 2.2µM* | ? | 5.4µM* | 11µM* | 2µM*
Cc1cc(C)cc(NC(=O)c2ccc(CSc3nnc(C)s3)cc2)c1 | 10% | 8% | 7.6µM* | 0% | 3%
COc1cc(C#Cc2c(-c3ccccc3OC)oc3ccccc23)cc(OC)c1 | 1% | -1% | -7% | / | -3%
Cc1c(CC(=O)O)c(=O)oc2cc(OCc3ccc(Br)cc3)ccc12 | 15% | 13% | 11µM* | / | 3%
COc1ccc(S(=O)(=O)Nc2cc(C(C)C)c(O)cc2C)cc1 | 0% | -3% | 0% | 7% | -3%
COc1cc(/C=N/Nc2ccccc2[N+](=O)[O-])ccc1OC(=O)c1ccccc1F | 3.2µM* | 2.6µM* | 9.5µM* | 6.3µM* | 4µM*
O=C(Nc1c[nH]c(=O)[nH]c1=O)c1ccc2c(c1)C(=O)N(c1cccc([N+](=O)[O-])c1)C2=O | 0% | 1% | -1% | / | 0%
O=C(Nc1ccc(NC(=O)C2CC2)nc1)c1ccccn1 | 1.3µM* | ? | 6.7µM* | / | 0.56µM*
O=C(N/N=C/c1ccccc1)C(=O)N/N=C/c1ccccc1 | -1% | 4% | -2% | / | -6%
COc1cccc(Cn2c(N)c(C#N)c3nc4ccccc4nc32)c1OC | 4% | 3% | 3% | -23% | -19%
Cc1ccc(C(=O)NC(=C(Cl)Cl)S(=O)(=O)c2ccc(Cl)cc2)cc1 | -9% | 2% | -7% | -3% | -11%
CCN(C(=O)CSc1nc2ccccc2n1CCc1ccccc1)C1CCS(=O)(=O)C1 (configuration not stated) | -9% | -5% | -6% | 7% | -1%
Cc1cccc(/C(N)=N/OC(=O)c2ccc(Cl)cc2Cl)c1 | 0.32µM* | ? | 0.48µM* | 5µM* | 0.13µM*
Cc1ccc2nc(-c3ccc(Br)o3)oc(=O)c2c1 | -2% | 11% | 2.4µM* | 27% | -2%
O=C(c1ccc(F)cc1)n1ccc(-c2cnc(-c3ccccc3)s2)n1 | 0.71µM* | 0.82µM* | ? | 13µM* | 1µM*
O=C(Nc1ccccc1C(=O)Nc1nncs1)c1ccccc1 | -2% | -8% | 21µM* | / | -3%
CCOc1ccc(NC(=O)c2c(NC(=O)c3ccccc3Br)sc3c2CCC(C)C3)cc1 (configuration not stated) | / | / | -19% | -1% | /
COC(=O)c1ccc(NC(=O)c2ccc3c(c2)OCO3)cc1 | ? | 6.5µM* | ? | ? | 2.8µM*
Cc1ccccc1CSc1ccc(-c2cccs2)nn1 | / | / | 7.6µM* | / | /
CCc1ccc(NC(=S)NC(=O)CC(C)C)cc1 | ? | ? | 7.6µM* | 8.9µM* | ?
Cc1oc(C(C)(C)C)cc1C(=O)Nc1cccc(C(=O)O)c1 | 3.2µM* | ? | 12µM* | ? | 0.71µM*
CC(C)c1ccc(/C=N/NC(=O)C2CCCC2)cc1 | 2.5µM* | 5.8µM* | 12µM* | / | 2µM*
COc1ccc(N2CCN(CCNC(=O)c3ccc4nc5ccccc5c(=O)n4c3)CC2)cc1 | -5% | -8% | -12% | / | -6%
SMILES | Rab9 promoter act | ELG1 genotoxic | FLuc modulator | SMN2 splice enh | NPC1 prom act
CCN1CCCC1CNC(=O)c1ccc2c(c1)NC(=O)/C(=C\c1ccc(C)cc1)S2 (configuration not stated) | -2% | ? | 21µM* | / | 0%
CCCN1C(=O)C(O)(CC(=O)c2ccc(C(C)C)cc2)c2ccccc21 (configuration not stated) | / | / | -3% | -19% | /
CCCC(=O)c1cc2ccccc2oc1=O | -8% | 1% | ? | -5% | 1%
O=C(CSc1nc(O)c(Cc2ccccc2)c(=O)[nH]1)Nc1nnc(SCc2ccccc2)s1 | 11% | 2% | 11µM* | / | -5%
N#Cc1c(-c2ccccc2)ccn(Cc2ccccc2Cl)c1=O | 1% | 0% | -2% | -24% | -1%
COc1ccc(C(=O)NC(=S)Nc2ccc(CN3CCOCC3)cc2)cc1OC | -8% | -3% | 0% | / | -1%
O=C(NC1=NCCS1)c1cc(-c2cccnc2)nc2ccccc12 | 5% | -3% | ? | -11% | -1%
COc1ccc(OCC(=O)NNC(=O)Cc2coc3cc(OC)ccc23)cc1 | 2% | 1% | -4% | -1% | 9%
Cc1ccc(NC(=O)c2ccc(C#CC3(O)CCCCC3)cc2)cc1C | -8% | -2% | 2% | -13% | 2%
Cc1cccc(N2CCN(CC(=O)Nc3ccc(-n4cnnn4)cc3)CC2)c1C | 0% | -2% | 0% | 4% | -3%
COc1ccc2nc(SCC(=O)N3CCNC3=O)[nH]c2c1 | 2µM* | ? | 21µM* | ? | 2.5µM*
Cc1ccc(C(=O)N2CCN(c3ccc(F)cc3)CC2)cc1NC(=O)c1nsc2ccccc12 | / | / | -4% | / | /
COc1ccc(-c2cn3c4c(sc3n2)CCCC4)cc1 | 0.5µM* | ? | 0.21µM* | 1.3µM* | 1µM*
O=C(O)COc1ccc(/C=C/c2nc(-c3ccccc3O)n[nH]2)cc1 | -2% | -6% | 11µM* | / | -5%
CSc1nsc(/C=C/Nc2ccc(C)c(C)c2)c1C#N | 15% | -1% | ? | 5% | 0%
COc1ccccc1Nc1nc(-c2c(C)[nH]c3ccccc23)cs1 | 16% | 11% | 11µM* | 14µM* | 15%
c1ccc(-c2ccc(N3CC4(CCNCC4)C3)cc2)cc1 | / | / | / | -65% | /
O=C(O)C(Cc1ccccc1)NC(=O)C(c1ccccc1)c1ccccc1 (configuration not stated) | 0% | 0% | 3% | / | -1%
O=C(NN=C1CCCCC1)Nc1ccccc1Cl | -5% | -2% | 19µM* | / | 2%
CC(C)Oc1ccc(C(=O)Nc2ccc3c(c2)n(C)c(=O)n3C)cc1 | 2% | 23µM* | 12µM* | / | 0%
Nc1ccc2oc(-c3ccccc3Cl)nc2c1 | 0.45µM* | 3.7µM* | 1.3µM* | 2.8µM* | ?
N/C(=N\OC(=O)COc1ccccc1)c1ccccn1 | 23% | ? | ? | -9%[1.84 µM] | 19%
CCc1ccc(-c2cn3nc(C)c(C)nc3n2)cc1 | ? | 0% | 0.38µM* | -18% | 0.089µM*
O=C(Cc1nc(=O)c2ccccc2s1)Nc1ccccc1 | 0.32µM* | ? | 0.54µM* | 2.5µM* | 0.71µM*
COc1ccccc1NC(=O)c1cc2ccccc2o/c1=N\O | 4µM* | 16% | ? | -8% | 29%

Source: PubChem (National Center for Advancing Translational Sciences (NCATS))
